Hits are enriched below; roughly 19% of the tested compounds scored in any of these assays.
HT1080 IDH1KD tx: toxicity to HT-1080 IDH1 knockdown cells (counter line); HT-1080 IDH1 knockdown viability, ATP luminescence, 48 h; Potency, µM (doses to about 46.1 µM), hits mostly cytotoxic; actives 2% (n = 360,000)
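Cytotoxicity counter-line: IDH1KD HT-1080, 48 h, CellTiter-Glo. Curves classed by r2, magnitude and activity.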
HT1080-NT tox: kills 2HG-producing HT-1080-NT fibrosarcoma cells; HT-1080-NT fibrosarcoma viability, CellTiter-Glo ATP luminescence, 48 h; Potency, µM (top dose mostly 46.1 µM), usual class: cytotoxic; actives 1.6% (n = 360,000); AID 686970;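 further: NT is the 2HG producing partner of a matched IDH1 knockdown line; nearly all actives have a fitted effect of over 55% in size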
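HT-1080-NT; 750 cells/well; 5% FBS RPMI; 48 h compound, 37 degrees C; CellTiter-Glo luminescence; curve fitting and curve-class assignment.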
TDP1 cell CPT: growth inhibition of DT40 Tdp1-/-;hTDP1 cells with camptothecin (screen for TDP1 inhibitors); actives 12% (n = 420,000); AID 686979; chicken DT40 Tdp1-/-;hTDP1 cells + 20 nM CPT, ATP luminescence, 48 h; Potency, µM (series often up to 46.2 µM), hits mostly inhibitors; further: nearly all actives have a fitted effect of over 55% in size
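Chicken DT40 Tdp1-/- cells complemented with human TDP1, 400 cells/well, exposed to compounds plus 20 nM camptothecin for at least 48 h at 37 C; viability read as ATP content by CellTiter-Glo luminescence.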
IL-1B inflam inh: inhibitors of inflammasome signaling (IL-1 beta secretion); THP-1 LPS/ATP IL-1B secretion, AlphaLISA, 16 h; stronger effect = lower value; activity change, % at 57.5 µM; actives 4.7% (n = 360,000); in the data active means activity change below about -50%; inconclusive means mostly about -30% to -49%
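Secreted IL-1B measured by AlphaLISA bead assay after 16 h compound exposure of THP-1 cells; compounds (final up to 57.5 uM) added 1 h before LPS (250 ng/mL) and ATP (1.25 mM) stimulation; lower signal means less secretion.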
DT40 TDP1 no CPT: qHTS for Inhibitors of human tyrosyl-DNA phosphodiesterase 1 (TDP1): qHTS in cells in absence of CPT | Potency, µM (series often up to 46.2 µM), usual class: inhibitors | DT40 Tdp1-/- hTDP1 cells, no CPT, ATP luminescence, 48 h | actives 15% (n = 420,000); further: nearly all actives have a fitted effect of over 55% in size
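Camptothecin absent (DMSO only). Human TDP1-complemented DT40 knockout cells, 400 cells/well, 37 °C for minimum 48 hr; ATP measured via CellTiter-Glo, 30 min dark incubation, luminescence.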
ELG1 DNA repair: ELG1-dependent DNA repair inhibition; HEK293T ELG1-luciferase reporter, luminescence, 16 h; DNA damage induced by 5-fluorouridine; Potency, µM (doses to about 46.1 µM), most hits filed as inhibitors; actives 2.3% (n = 330,000); further: nearly all actives have a fitted effect of over 55% in size
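In this reporter screen, reduction of luminescence relative to DMSO vehicle indicated activity. Compounds and 5-fluorouridine were added together to 2,000 cells per well, incubated for 16 hr at 37 °C, then developed with ONE-Glo.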
Hits are given with their value; i = inactive; ? = inconclusive; nt = no result shown; ! = repeats disagree. Unless noted, the call rests on the fitted dose curve; in most records, active means well fitted curve in the direction sought with a large enough effect; inconclusive means small, poorly fitted or top-dose-only effect, or another doubt; inactive means no such curve, though single readings can be large; an effect the other way counts as inactive or inconclusive.

SMILES | HT1080 IDH1KD tx | HT1080-NT tox | TDP1 cell CPT | IL-1B inflam inh | DT40 TDP1 no CPT | ELG1 DNA repair
N#CC1(NC(=O)Cn2ncc(Cl)c(Cl)c2=O)CCCCC1 | 9.2µM | 5.8µM | 13µM | -102.6 | 7.31µM | 5.8µM
Cc1ccc(C(=O)c2ccccc2C(=O)O)c(O)c1 | i | i | i | i | i | i
CCCCN(C)c1nc(-c2ccco2)c2c(c1C#N)CC(C)(C)OC2 | i | ? | ? | -67.0 | ? | i
CC(NNC(=S)N1CCCCCC1)c1ccc2ccccc2n1 (stereo not given) | ? | 23µM | 0.0082µM | i | 0.0082µM | nt
O=C(NC1CCCc2ccccc21)N[C@@H](Cc1ccccc1)C(=O)O (stereo not given in full) | i | i | i | i | i | i
CC1Cc2ccccc2N1C(=O)CN1C(=O)NC(C)(CCc2ccccc2)C1=O (stereo not given) | i | i | i | i | i | i
CC1=C(C(=O)N2CCCCCC2)CC(CC(=O)NCCc2ccccn2)C(=O)N1Cc1ccc(C(C)(C)C)cc1 (stereo not given) | ? | i | 18µM | ? | 16µM | nt
CC(=O)c1ccc(N2CCN(C(=S)Nc3ccccc3F)CC2)cc1 | i | i | ? | i | 7.3µM | i
C=CCNC(=S)N/N=C/c1ccc(C)cc1C | 16.4µM | 23.1µM | 5.17µM | i | 5.17µM | ?
CCOc1ccccc1/C=C/C(=O)N1CCN(C(=O)c2ccco2)CC1 | i | i | ? | i | ? | i
CCc1nc(Nc2cccc(O)c2)c2oc3ccccc3c2n1 | ? | ? | ? | ? | 26µM | ?
CC(=O)c1cccc(NC(=O)c2noc3c2CC(C)CC3)c1 (stereo not given) | nt | nt | i | nt | i | nt
S=C(NCCCc1ccccc1)Nc1ccccc1 | i | i | 23.1µM | i | ? | ?
NC(N)=NCCCS(=O)(=O)Nc1ccc(Nc2c3ccccc3nc3cc([N+](=O)[O-])ccc23)cc1 | i | i | 9.2µM | i | 16µM | nt
COc1cccc(C(=O)N(Cc2ccc(C)o2)C2CCS(=O)(=O)C2)c1 (stereo not given) | nt | nt | i | nt | i | nt
COc1cccc(CNC(=O)C(NS(=O)(=O)c2ccc3c(c2)oc(=O)n3C)C(C)C)c1 (stereo not given) | nt | nt | i | nt | i | nt
O=[N+]([O-])c1ccccc1/C=C1\C=Cc2ccccc21 | nt | nt | i | nt | i | nt
COC(=O)C1=C(C)N(Cc2ccccc2)C(=O)/C1=C\c1ccco1 | i | i | ? | i | 18.4µM | i
CC(=O)c1nnn(-c2ccc([N+](=O)[O-])cc2C)c1C | i | i | i | i | i | i
CCOC(=O)c1cc(-c2ccc(C)cc2)n(CCC(=O)Nc2ccc(C(C)C)cc2)c1C | nt | nt | 5.2µM | nt | 5.2µM | nt
O=C(NCC(c1cccnc1)N1CCN(c2ccccc2)CC1)c1ccco1 (stereo not given) | i | i | i | i | i | nt
O=C(c1ccc2c(=O)n(Cc3ccc4c(c3)OCO4)c(=S)[nH]c2c1)N1CCN(Cc2ccccc2)CC1 | i | i | ? | nt | ? | nt
COc1ccc(NC(=O)C2Cc3ccccc3O/C2=N\O)cc1 (stereo not given) | i | i | i | i | i | ?
O=C(O)c1ccc(N/N=C/c2ccc(-c3cccc(Cl)c3)o2)cc1 | 16µM | 10µM | ? | i | i | ?
O=C(N/N=C/c1cccc2ccccc12)c1ccccc1Cl | i | i | i | -51.4 | i | i
SMILES | HT1080 IDH1KD tx | HT1080-NT tox | TDP1 cell CPT | IL-1B inflam inh | DT40 TDP1 no CPT | ELG1 DNA repair
CCN(CC)S(=O)(=O)c1ccc(N2CCCC2)c(NC(=O)Cc2ccc(OC)cc2)c1 | i | i | ? | i | 21µM | i
Cc1cc(NC(=O)CSCC(=O)N(C)Cc2ccc(Cl)cc2Cl)no1 | i | i | i | i | ? | i
COc1cc(/C=N\NC(=O)c2sc(N)nc2C)cc(OC)c1OC | i | i | ? | -79 | 13µM | i
O=C(CSc1nc2[nH]ncc2c(=O)[nH]1)Nc1cc(C(F)(F)F)ccc1Cl | i | i | i | i | ? | nt
CC(C)C1C(=O)N(Cc2cn(Cc3ccco3)nn2)CCS(=O)(=O)N1Cc1ccc(-c2cccc(N(C)C)c2)cc1 (stereo not given) | i | i | ? | i | 16µM | nt
COc1cc(/C=N/NC(=S)NC(C)C)ccc1OCC(=O)Nc1c(C)cc(C)cc1C | i | i | 7.31µM | i | 7.31µM | ?
COc1ccccc1CCn1c(=O)cnc2cncnc21 | nt | nt | 4.6µM | nt | 5.8µM | nt
Nc1c(N2CCCCC2)c2ccccc2oc1=O | i | i | i | i | i | i
CN1/C(=C\C=N\O)C(C)(C)c2ccccc21 | i | i | i | i | i | i
CC12CCC(=O)N1C(C(=O)Nc1nc3ccccc3s1)CS2 (stereo not given) | i | i | i | i | i | ?
COC(=O)c1ccc(OC)c(CN2CCCN(Cc3cc(C)ccc3C)S2(=O)=O)c1 | i | i | ? | i | ? | 15µM
COc1ccc(CNC(=O)c2c(N)n(CCCN3CCOCC3)c3nc4ccccc4nc23)cc1 | ? | ? | ? | i | ? | 21µM
Cc1ccc(Cn2nc3c4cc(F)ccc4n(Cc4ccc(F)cc4)cc-3c2=O)cc1 | i | i | i | i | i | i
Cc1cc(N2CCN(C(=O)c3ccoc3)CC2)n2nc(-c3ccccc3)cc2n1 | i | i | ? | i | 18µM | nt
O=C(O)c1cc(N/N=C/c2ccc(-c3ccc(F)cc3)o2)ccc1Cl | i | i | i | i | i | ?
CCOc1ccc(CCNC(=O)c2cc3cccc4c3n2CCS4)cc1 | nt | nt | 9.2µM | nt | ? | nt
CN(CCc1ccccc1)C(=O)c1ccc(NC(=O)Cc2cccc(NC(=O)C3CCN(C(=O)C4CC4)CC3)c2)cc1 | i | i | i | i | i | nt
O=S(=O)(Cc1cc(Cl)nc(-c2ccncc2)n1)c1ccccc1 | ? | 23.1µM | ? | -97.5 | ? | i
CC(C)(C)c1ccc(CC(=O)N2CCC2(C)C(=O)NS(=O)(=O)c2ccc(Cl)cc2)cc1 (stereo not given) | i | i | i | i | i | nt
O=C(Oc1ccc(/C=N/Nc2nc(N3CCCCC3)nc(N3CCCCC3)n2)cc1)c1ccco1 | i | i | ? | i | 16.4µM | i
NC(=NCCc1c[nH]c2ccccc12)NC(=O)c1ccc(Cl)cc1 | ? | ? | ? | i | i | ?
Cc1ccc(C)c(N2CCN(C(=O)C3CCN(S(=O)(=O)c4c(C)noc4C)CC3)CC2)c1 | 18µM | i | 10µM | ? | 8.2µM | 12µM
COc1ccccc1-n1ccnc(SCC(=O)NCCc2ccccc2)c1=O | i | i | i | i | i | i
O=C(O)COc1c(-c2ccco2)oc2ccccc2c1=O | i | i | i | i | i | i
CCCOc1ccc(F)cc1-c1cc(C(=O)NCc2ccccc2)[nH]n1 | i | i | ? | ? | ? | nt
Cc1nonc1C1CCCN1Cc1nc(-c2ccccc2Cl)oc1C (stereo not given) | i | i | ? | i | 15µM | i

Compound activity: PubChem BioAssay, National Center for Advancing Translational Sciences (NCATS)
